Measurements published in PubChem BioAssay.

target: Voltage-gated potassium channel subunit beta-2 (Rattus norvegicus) (UniProt P62483); assay: enhancers of rat Kvbeta2 NADPH turnover – biochemical, NADPH fluorescence, primary screen (AID 623); settings: Recombinant KvBeta, NADPH fluorescence decrease slope, 10 min; at 10 µM; hits give low values;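 note: fluorescence intensity change per second fitted from 20 to 320 s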
Sequence (P62483 whole entry, looked up): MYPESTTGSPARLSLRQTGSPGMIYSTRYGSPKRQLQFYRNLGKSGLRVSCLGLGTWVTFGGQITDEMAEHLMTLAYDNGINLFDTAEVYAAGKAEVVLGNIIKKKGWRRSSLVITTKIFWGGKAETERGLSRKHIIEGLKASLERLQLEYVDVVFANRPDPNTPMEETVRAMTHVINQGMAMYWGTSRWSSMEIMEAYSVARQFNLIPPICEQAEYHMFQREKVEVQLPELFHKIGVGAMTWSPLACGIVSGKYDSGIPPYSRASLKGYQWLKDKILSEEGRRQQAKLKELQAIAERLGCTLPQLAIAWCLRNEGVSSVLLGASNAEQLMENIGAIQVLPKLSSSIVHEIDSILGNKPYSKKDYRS

NADPH fluorescence slope, inactive:
CCS(=O)(=O)N1CCC(C(=O)NC2CCCCCCC2)CC1 1.4e-05
COc1ccc(C(=O)N2CCCc3ccccc32)cc1 -8e-05
CCOC(=O)c1cnn(-c2sc(C(=O)OCC)c(C)c2C(=O)OCC)c1N 2.2e-05
CCn1c(C(=O)N2CCCC(C(=O)NCCCc3ccccc3)C2)cc2sccc21 (stereo unspecified) -1.2e-05
CCC1CCCCN1CCCNC(=O)CC1Oc2ccc(C)cc2NC1=O (stereo unspecified) -3.5e-05
CC(C)OC(=O)CSc1nnc(-c2ccccn2)n1-c1ccccc1 -7.9e-05
O=C(O)C1CC=CCC1C(=O)Nc1cc(Cl)ccc1Cl (stereo unspecified) -2.3e-05
COC(=O)Nc1ccc(NC(C)=O)cc1 6e-05
O=C(COC(=O)c1cncc(Br)c1)NCCC1=CCCCC1 -3.9e-05
COc1cccc(-c2noc(C3CCCN(C(=O)Cc4ccccc4)C3)n2)c1 (stereo unspecified) -8.5e-06
Cc1cc(NS(=O)(=O)c2ccc(NC(=O)Nc3ccc4c(c3)OCO4)cc2)no1 -5.2e-05
CCOC(=O)N1CCC(N2C(=O)c3ccc(C(=O)NCc4ccco4)cc3C2=O)CC1 -2.2e-06
COc1ccc(C2CC(=O)C3=C(C2)Nc2ccccc2N(C(=O)C2CC2)C3c2cccnc2)cc1OC (stereo unspecified) 7.5e-06
OC(CNCC1COc2ccccc2O1)COCc1cccs1 (stereo unspecified) 6.2e-06
COC(=O)n1c(=S)oc2cc(Cl)ccc21 1.8e-05
CCOC(=O)C1CCN(C(=O)CCCCn2c(=O)[nH]c3ccccc3c2=O)CC1 3.1e-05
